# ALDH1A1 block: ALDH1A1 (human) enzyme inhibition. Potency, µM (top dose mostly 75.3 µM), inactives show at the highest dose activity, negative = inhibition, actives largely listed as inhibitors. Purified ALDH1A1, NADH fluorescence, propionaldehyde substrate. P00352. 220,000 tested, 7.3% active;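 further: potency means the concentration at half of the fitted maximal effect; plate controls were no enzyme wells and a reference inhibitor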
# Target sequence (P00352 whole entry, looked up): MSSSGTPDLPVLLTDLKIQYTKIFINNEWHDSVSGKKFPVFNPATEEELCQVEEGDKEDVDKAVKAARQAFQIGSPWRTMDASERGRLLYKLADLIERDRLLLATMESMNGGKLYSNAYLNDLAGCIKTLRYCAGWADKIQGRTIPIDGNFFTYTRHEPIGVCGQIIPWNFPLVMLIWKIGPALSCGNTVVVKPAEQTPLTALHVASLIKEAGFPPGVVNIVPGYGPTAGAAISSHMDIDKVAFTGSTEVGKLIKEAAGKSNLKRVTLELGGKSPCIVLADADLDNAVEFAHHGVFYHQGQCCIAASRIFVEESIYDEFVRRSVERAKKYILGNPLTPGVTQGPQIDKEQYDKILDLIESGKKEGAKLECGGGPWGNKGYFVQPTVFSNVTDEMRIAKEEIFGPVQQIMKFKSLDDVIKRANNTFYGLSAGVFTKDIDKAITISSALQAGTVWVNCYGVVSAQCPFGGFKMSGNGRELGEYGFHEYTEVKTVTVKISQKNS
# IMPase Li inh: cell-permeable IMPase inhibitors with lithium potentiation; CHO-M1 cells, IP1 TR-FRET (IP-One), carbachol + lithium; Potency, µM (top dose mostly 59.4 µM), inactives show at the top dose activity, negative = IMPase inhibition, most hits filed as inhibitors; 210,000 tested, 0.35% active; active means well fitted inhibition curve with a large enough effect; inconclusive means small, poorly fitted or top-dose-only effect; inactive means no such curve, though single readings can be large or run the other way;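 further: IP1 builds up when IMPase is blocked and the TR-FRET signal falls; potency means the concentration at half of the fitted maximal effect; plate controls were basal vehicle for no effect and high inhibitor control for full effect; nearly all actives have a fitted effect of over 50% in size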
#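 Test compounds were applied to CHO-M1 cells previously cultured for 16–30 h at 2000 per well. A small lithium amount accompanied them; after 30 min at 37C, IP1 was quantified by TR-FRET.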
# HPGD inh: HPGD (human) dehydrogenase inhibition; AID 894; Potency, µM, for inactives: at the highest dose activity change, negative = inhibition, most hits filed as inhibitors; 150,000 tested, 4.3% active; purified HPGD, NADH fluorescence kinetic, PGE2 substrate; further: potency means the concentration at half of the fitted maximal effect
#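 20 nM HPGD preincubated 15 min at room temperature with compound in 50 mM Tris-HCl pH 8, 0.01% Tween 20. Started with 1 mM NAD+ and 30 uM prostaglandin E2; NADH fluorescence (360/450 nm) read 5 times over 30-s intervals, last minus first.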
# PNC inhibitor: inhibitors of perinucleolar compartment assembly. PC3M PTB-GFP, PNC prevalence imaging, 16 h; hits give low values. 140,000 tested, 3.1% active. activity change (PNC), negative = inhibition, % at 10 µM;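 active means readout at or below -70, meaning at least 70% loss of cells showing the perinucleolar compartment, a nuclear body marking cancer cells; inconclusive means readout between -30 and a set limit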;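 further: plate controls were DMSO wells for no effect and camptothecin positive control wells for full effect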
#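 Compounds are pinned in duplicate onto adhered PC3M cells stably expressing GFP-tagged PTB and incubated 16 h at 37 C. Cells are then fixed, nuclei stained with Hoechst, and PNC-positive cells counted.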
# IMPase cell inh: IMPase inhibition in cells; P97697; CHO-M1 cells, IP1 accumulation, HTRF TR-FRET ratio; AID 901; inhibition (IP1 accumulation), % at 46.1 µM; 120,000 tested, under 10 active; active means well fitted curve in the direction sought with a large enough effect in the signal ratio, not every such curve was filed as active; inconclusive means small, poorly fitted or top-dose-only effect, or a change in a side signal; inactive means no such curve, though single readings can be large or run the other way; the % refers to the signal ratio;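 further: cells stimulated with carbachol in lithium chloride buffer; plate controls were DMSO basal wells for no effect and reference inhibitor wells for full effect; higher means more IMPase inhibition seen as more IP1 and lower FRET ratio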
#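 Cellular IMPase inhibition is scored as a rise in cytosolic IP1, detected by competitive TR-FRET between d2-labelled IP1 and a europium anti-IP1 antibody. M1-expressing CHO cells were stimulated with carbachol for 30 min at 37C, with lithium (50 mM LiCl) present in the buffer.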
# Numbers without * were called inactive; ? = inconclusive; / = not tested or not shown; [ ] = another dose, or the depositor's remark. Most compounds without a hit are left out; they make up all but 11% or so of the library. Unless noted, the call rests on the fitted dose curve; in most records, active means well fitted inhibition curve with a large enough effect (not every such curve was filed as active); inconclusive means small, poorly fitted or top-dose-only effect, or another doubt; inactive means no such curve, though single readings can be large or run the other way. Unless noted, on the % scale 0 is the no-effect control and ±100 the full control effect.
SMILES,ALDH1A1 block,IMPase Li inh,HPGD inh,PNC inhibitor,IMPase cell inh
COc1cc(C(=O)N2CCCc3ccccc32)cc(OC)c1OC,-3%,2%,-10%,31,6
COc1ccc(Nc2ncnc3c2cnn3Cc2ccccc2)cc1,8.9µM*,0%[38.3 µM],22µM*,6,9
COc1ccc(-n2c(C)cc(C=O)c2C)cc1Cl,1µM*,8%[38.3 µM],18µM*,-24,10
c1ccc(CNc2ncnc3c2cnn3Cc2ccccc2)cc1,?,19%,?,12,13
CO[C@@H]1C[C@H](O[C@H]2[C@@H](C)[C@H](O[C@@H]3O[C@@H](C)C[C@@H](N(C)C)[C@@H]3OC(C)=O)[C@H](C)C[C@]3(CO3)C(=O)[C@H](C)[C@H](OC(C)=O)[C@H](C)[C@H](C)OC(=O)[C@@H]2C)O[C@H](C)[C@@H]1OC(C)=O,3%[20.9 µM],3%,-5%,/,-7[20.6 µM]
O=C(NC1CS(=O)(=O)CC1NCc1ccco1)c1ccccc1 (configuration not stated),8%,-1%[38.3 µM],-10%,-96*,-1
COc1nc(OC)nc(Oc2ccc([N+](=O)[O-])cc2Cl)n1,2%,-1%,-9%,-14,/
O=C(NCc1cccnc1)C1COc2ccccc2O1 (configuration not stated),-1%,-7%[38.3 µM],-18%,80,-2
Cc1nnc(N2C(=O)c3cccc4cccc(c34)C2=O)s1,?,-10%[38.3 µM],?,-111*,3
CS(=O)(=O)NNC(=O)c1cc2cc3ccccc3nc2s1,?,4%,/,/,/
CCOC(=O)C1CCCN(C(=O)c2cc3c(C)nc4ccccc4c3o2)C1 (configuration not stated),-11%,39%[38.3 µM],-10%,?,25
CCc1ccc(NC2CC(=O)N(CCc3ccc(OC)c(OC)c3)C2=O)cc1 (configuration not stated),3.2µM*,16%,/,/,/
OCC1CCCN1C(=S)Nc1ccccc1 (configuration not stated),-13%,9%[38.3 µM],-7%,0,1
CN=c1scc(C)n1/N=C/c1ccc(O)cc1,1%,6%[38.3 µM],-17%,15,5
C=CCSc1nc2ccccc2n1S(=O)(=O)c1ccc(C)cc1,2%,3%,-3%,?,15
Cn1c(C(=O)N2CCCC(C(=O)NCCc3ccccc3)C2)cc2sccc21 (configuration not stated),11µM*,27%[38.3 µM],-17%,48,11
O=C(Cc1ccccc1F)Nc1nc(-c2cccs2)cs1,-1%,4%[38.3 µM],-21%,21,11
CCOc1cccc(NC(=O)CSc2nc(C)c3c(c2C#N)CCCC3)c1,4%,4µM*,?,31,?
COc1ccc(NC(=O)/C(Cl)=C(/Cl)S(=O)(=O)Cc2ccccc2)cn1,1.3µM*,42%[38.3 µM],-27%,-21,4
C/C(CCN1CCc2nc(-c3ccccc3)c(-c3ccccc3)cc2C1)=N\O[C@@H](C)CN1CCCc2nc(C)c(C)cc21,-14%[13.5 µM],/,/,/,/
COc1cccc(CN2CCNC(=O)C2CC(=O)NCCc2nc(C)c(C)s2)c1OC (configuration not stated),-10%,8%,/,/,/
COCCCn1c(SCC(=O)N2CC(=O)Nc3ccccc32)nnc1-c1ccoc1C,-7%,2%[38.3 µM],-12%,-23,6
Cc1cccc(NS(=O)(=O)c2ccc(Cl)c(C(=O)Nc3ccccc3C)c2)c1,/,/,/,/,3
Cc1ccnn1CCC(=O)N1CCCC(CCC(=O)N2CCN(c3ccccn3)CC2)C1 (configuration not stated),?,11%,/,/,/
COC(=O)C1=C(C(=O)OC)[C@@H]2N(C)c3ccccc3[C@@]23C[C@@H](C(=O)OC)N(S(=O)(=O)c2ccc(C#N)cc2)C3=N1,2%[13.5 µM],9%,1%,/,/
SMILES,ALDH1A1 block,IMPase Li inh,HPGD inh,PNC inhibitor,IMPase cell inh
Cc1ccc(-c2ccc(=O)n(CC(=O)N3CCN(c4cccc(C)c4)C(C)C3)n2)cc1 (configuration not stated),-7%,-1%[38.3 µM],-12%,-24,6
O=S(=O)(NCCCCCNS(=O)(=O)c1ccccc1)c1ccccc1,0.56µM*,6%[38.3 µM],-11%,-91*,5
COCCNC(=O)c1ccc(N2CCCCC2)c(NS(=O)(=O)c2ccc(C)cc2)c1,8.9µM*,8%,-19%,31,8
Cc1cc(C)c(C)c(OCC(=O)Nc2ccc(S(=O)(=O)Nc3nc(C)cc(C)n3)cc2)c1,/,/,/,/,-1
Cc1ccc(Cl)cc1N(CC(=O)Nc1cccc(N(C)S(C)(=O)=O)c1)S(C)(=O)=O,-5%,5%,/,/,/
CCOC(=O)c1c(-c2ccc(C)cc2)csc1NC(=S)NC(=O)c1ccccc1,-5%,18%[38.3 µM],-3%,4,17[1.84 µM]
O[C@H](CNc1ccccn1)c1ccccc1,-6%[13.5 µM],0%,-6%,/,/
O=C(COC(=O)COc1ccccc1[N+](=O)[O-])Nc1ccc(S(=O)(=O)N2CCCCC2)cc1,14µM*,-14%[38.3 µM],-22%,1,3
CCN1C(=O)C(O)(CC(=O)c2cccc(-n3cccc3)c2)c2ccccc21 (configuration not stated),4.5µM*,3%,/,/,/
O=C(CCSCc1cccc(Cl)c1)NCCC1=CCCCC1,-9%,-2%,?,-2,10
CCOC(=O)c1c(NC(=O)C(Sc2ccccc2)c2ccccc2)sc(C(N)=O)c1C (configuration not stated),14µM*,15%[38.3 µM],28µM*,40,12
Cc1cccc(N2C(=N)SCC2=O)c1C,-1%,2%,-10%,-1,/
CCN1C(C)=C(C(=O)OC)C(c2ccccc2)N2C(=O)[C@@]3(C(=O)OC)O[C@@]12C1C(=O)N(C)C(=O)C13 (some centres not stated),12%[13.5 µM],/,/,/,/
COC(=O)C1=NOC2(C=C(Br)C(OC)=C(Br)C2=O)C1 (configuration not stated),-13%[13.5 µM],/,/,/,/
S=C(NCC1CCCO1)N1CCN(c2nc(-c3ccccc3)cs2)CC1 (configuration not stated),?,15%,/,/,/
Cc1ccc(-c2n[nH]c(=O)c3ccccc23)cc1S(=O)(=O)NCCO,7%,18%[38.3 µM],14µM*,?,8
COC(=O)c1cccc(Cn2c(Cl)c(/C=N/Nc3ccccc3C)sc2=O)c1,22µM*,9%,?,17,/
Cn1ccnc1Sc1nc2ccccc2nc1NS(=O)(=O)c1ccccc1,-3%,?,22µM*,1,-30
O=C(CN1CCN(c2ccccc2)CC1)N1CCc2[nH]c3ccccc3c2C1,-5%,10%[38.3 µM],-4%,-22,-3
CCCS(=O)(=O)NCCc1cc2c(OC)ccc(OC)c2[nH]c1=O,?,-5%[38.3 µM],-9%,64,0
CCOC(=O)C(C(=O)OCC)C(C(=O)OCC)N1CCOCC1 (configuration not stated),28µM*,32%[38.3 µM],22µM*,21,-5
O=C(CNS(=O)(=O)c1ccccc1)OCC(=O)c1ccc([N+](=O)[O-])cc1,1.1µM*,3%,-4%,?,/
CC(C)NS(=O)(=O)c1ccc(NC(=S)NC(=O)c2ccc(-c3ccccc3)cc2)cc1,11µM*,17%[38.3 µM],-16%,5,-1
